# Key:
# Experiment in all cases: DAPPL (digital affinity profiling via proximity ligation, sequencing); 10 mM Tris-HCl pH 7.5, 50 mM NaCl, 1 mM DTT, 4% glycerol, room temperature, 30 min; GST-TFs on glutathione beads, 16-mer random dsDNA library, 0.1% formaldehyde crosslink after washing; high values mean tight binding
# Settings in all cases: protein: recombinant; tags: N-terminal GST; dsDNA, one strand shown
# FLI1 = molecular target: T1, FLI1 (Homo sapiens, UniProt Q01543 1-452)
# T1 sequence: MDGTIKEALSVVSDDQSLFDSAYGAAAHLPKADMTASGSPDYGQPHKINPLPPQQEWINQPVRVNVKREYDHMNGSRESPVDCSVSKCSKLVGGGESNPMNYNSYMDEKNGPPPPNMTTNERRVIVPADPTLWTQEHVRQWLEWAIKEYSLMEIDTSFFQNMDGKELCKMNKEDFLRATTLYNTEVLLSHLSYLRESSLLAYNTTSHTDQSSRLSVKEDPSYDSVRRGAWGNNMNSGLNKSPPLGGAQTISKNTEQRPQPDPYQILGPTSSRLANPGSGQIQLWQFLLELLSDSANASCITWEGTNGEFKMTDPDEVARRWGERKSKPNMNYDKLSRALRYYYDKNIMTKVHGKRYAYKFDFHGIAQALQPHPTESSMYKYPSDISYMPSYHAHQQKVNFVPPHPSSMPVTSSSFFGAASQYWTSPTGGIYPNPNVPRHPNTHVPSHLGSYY
# Outline: (§1)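 Human transcription factors fused to GST were expressed in yeast, captured on glutathione beads, given DNA barcodes and pooled with a GST-only negative control. Pools were incubated with 200 nmole of a 16-mer random double-stranded DNA library in Tris/NaCl/DTT/glycerol buffer at room temperature for 30 min. They were then washed, crosslinked with 0.1% formaldehyde, proximity-ligated (BsaI/T4 ligase, 1 h, 37 °C), PCR-amplified and sequenced on an Illumina NextSeq500. Binding signal is each 6-mer's read frequency for a factor divided by its frequency for the GST control.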
# ELK1 = molecular target: T2, ELK1 (Homo sapiens, UniProt P19419 1-428)
# T2 sequence: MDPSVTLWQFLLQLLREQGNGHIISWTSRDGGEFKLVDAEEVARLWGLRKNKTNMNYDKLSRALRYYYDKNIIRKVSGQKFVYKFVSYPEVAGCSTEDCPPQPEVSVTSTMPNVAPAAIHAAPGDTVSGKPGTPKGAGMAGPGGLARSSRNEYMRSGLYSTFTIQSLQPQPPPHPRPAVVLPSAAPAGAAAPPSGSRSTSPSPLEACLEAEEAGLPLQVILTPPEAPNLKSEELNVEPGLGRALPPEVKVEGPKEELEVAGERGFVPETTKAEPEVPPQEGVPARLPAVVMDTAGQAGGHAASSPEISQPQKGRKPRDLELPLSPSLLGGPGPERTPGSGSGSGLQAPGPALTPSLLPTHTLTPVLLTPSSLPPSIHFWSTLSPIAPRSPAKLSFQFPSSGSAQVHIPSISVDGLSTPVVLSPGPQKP
# Outline: as §1
# GABPA = molecular target: T3, GABPA (Homo sapiens, UniProt Q06546 1-454)
# T3 sequence: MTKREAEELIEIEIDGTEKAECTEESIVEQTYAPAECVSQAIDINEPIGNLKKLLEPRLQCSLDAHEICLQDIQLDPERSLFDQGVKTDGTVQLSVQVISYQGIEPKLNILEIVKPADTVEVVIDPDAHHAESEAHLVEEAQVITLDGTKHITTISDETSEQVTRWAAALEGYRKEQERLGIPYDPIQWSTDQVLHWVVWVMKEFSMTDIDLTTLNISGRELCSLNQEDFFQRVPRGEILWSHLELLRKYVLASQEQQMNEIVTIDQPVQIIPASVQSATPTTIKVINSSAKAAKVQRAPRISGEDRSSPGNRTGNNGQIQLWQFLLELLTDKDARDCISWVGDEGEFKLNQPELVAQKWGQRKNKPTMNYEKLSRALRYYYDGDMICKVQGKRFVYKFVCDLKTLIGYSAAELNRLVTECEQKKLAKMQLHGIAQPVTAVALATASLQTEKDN
# Outline: as §1
# ERG = molecular target: T4, ERG (Homo sapiens, UniProt P11308 1-479)
# T4 sequence: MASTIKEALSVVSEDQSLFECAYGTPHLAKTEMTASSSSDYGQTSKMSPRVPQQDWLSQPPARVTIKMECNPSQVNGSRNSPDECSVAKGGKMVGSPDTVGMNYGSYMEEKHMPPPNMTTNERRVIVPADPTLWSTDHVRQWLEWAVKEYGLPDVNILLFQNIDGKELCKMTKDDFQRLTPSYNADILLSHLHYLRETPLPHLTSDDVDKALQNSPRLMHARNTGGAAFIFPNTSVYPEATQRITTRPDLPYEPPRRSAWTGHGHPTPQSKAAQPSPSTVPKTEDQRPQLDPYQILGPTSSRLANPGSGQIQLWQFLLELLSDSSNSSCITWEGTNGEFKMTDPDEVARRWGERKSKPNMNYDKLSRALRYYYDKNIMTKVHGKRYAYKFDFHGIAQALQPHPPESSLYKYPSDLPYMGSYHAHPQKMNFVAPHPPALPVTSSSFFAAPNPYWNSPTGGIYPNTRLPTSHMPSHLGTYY
# Outline: as §1
# ELF1 = ELF1 (Homo sapiens, UniProt P32519 1-619)
# Outline: as §1
# ELK3 = molecular target: T5, ELK3 (Homo sapiens, UniProt P41970 1-407)
# T5 sequence: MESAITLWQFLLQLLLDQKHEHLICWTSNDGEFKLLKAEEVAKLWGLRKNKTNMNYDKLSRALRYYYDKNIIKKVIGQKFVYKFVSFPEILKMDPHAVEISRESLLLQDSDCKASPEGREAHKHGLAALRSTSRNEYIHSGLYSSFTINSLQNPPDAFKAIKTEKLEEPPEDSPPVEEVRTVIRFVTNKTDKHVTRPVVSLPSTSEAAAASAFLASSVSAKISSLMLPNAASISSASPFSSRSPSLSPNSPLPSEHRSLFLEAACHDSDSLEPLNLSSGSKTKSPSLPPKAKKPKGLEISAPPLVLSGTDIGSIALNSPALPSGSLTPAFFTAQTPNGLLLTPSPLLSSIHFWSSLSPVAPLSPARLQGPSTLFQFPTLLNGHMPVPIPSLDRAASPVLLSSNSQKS
# Outline: as §1
# SPIC = molecular target: T6, SPIC (Homo sapiens, UniProt Q8N5J4 1-248)
# T6 sequence: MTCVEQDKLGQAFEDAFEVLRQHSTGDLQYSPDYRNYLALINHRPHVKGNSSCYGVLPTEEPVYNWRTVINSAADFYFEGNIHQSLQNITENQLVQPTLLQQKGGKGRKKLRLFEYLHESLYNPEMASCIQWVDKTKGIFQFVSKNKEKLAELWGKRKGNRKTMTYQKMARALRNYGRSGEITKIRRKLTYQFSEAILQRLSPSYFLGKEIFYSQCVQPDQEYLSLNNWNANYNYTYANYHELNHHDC
# Outline: as §1
# ELF4 = ELF4 (Homo sapiens, UniProt Q99607 1-663)
# Outline: as §1
# Sequence of ELF4 (Q99607 whole entry): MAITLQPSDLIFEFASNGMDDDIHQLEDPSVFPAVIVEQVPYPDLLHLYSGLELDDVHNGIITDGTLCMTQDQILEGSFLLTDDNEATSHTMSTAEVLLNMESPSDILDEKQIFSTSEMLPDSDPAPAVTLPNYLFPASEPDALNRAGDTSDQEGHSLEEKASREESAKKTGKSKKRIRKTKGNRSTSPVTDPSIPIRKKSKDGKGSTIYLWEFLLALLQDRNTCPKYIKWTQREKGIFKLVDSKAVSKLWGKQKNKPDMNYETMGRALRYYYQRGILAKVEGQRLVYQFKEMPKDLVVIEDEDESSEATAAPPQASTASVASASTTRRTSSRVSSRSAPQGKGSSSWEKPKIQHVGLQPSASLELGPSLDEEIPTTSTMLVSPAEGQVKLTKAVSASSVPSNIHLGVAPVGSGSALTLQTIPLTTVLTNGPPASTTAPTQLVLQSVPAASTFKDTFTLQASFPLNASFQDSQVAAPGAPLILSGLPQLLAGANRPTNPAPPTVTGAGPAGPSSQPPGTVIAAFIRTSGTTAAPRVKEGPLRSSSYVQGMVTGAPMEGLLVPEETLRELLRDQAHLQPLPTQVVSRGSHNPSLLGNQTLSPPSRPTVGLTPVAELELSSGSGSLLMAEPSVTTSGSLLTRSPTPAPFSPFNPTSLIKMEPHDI
# Sequence of ELF1 (P32519 whole entry): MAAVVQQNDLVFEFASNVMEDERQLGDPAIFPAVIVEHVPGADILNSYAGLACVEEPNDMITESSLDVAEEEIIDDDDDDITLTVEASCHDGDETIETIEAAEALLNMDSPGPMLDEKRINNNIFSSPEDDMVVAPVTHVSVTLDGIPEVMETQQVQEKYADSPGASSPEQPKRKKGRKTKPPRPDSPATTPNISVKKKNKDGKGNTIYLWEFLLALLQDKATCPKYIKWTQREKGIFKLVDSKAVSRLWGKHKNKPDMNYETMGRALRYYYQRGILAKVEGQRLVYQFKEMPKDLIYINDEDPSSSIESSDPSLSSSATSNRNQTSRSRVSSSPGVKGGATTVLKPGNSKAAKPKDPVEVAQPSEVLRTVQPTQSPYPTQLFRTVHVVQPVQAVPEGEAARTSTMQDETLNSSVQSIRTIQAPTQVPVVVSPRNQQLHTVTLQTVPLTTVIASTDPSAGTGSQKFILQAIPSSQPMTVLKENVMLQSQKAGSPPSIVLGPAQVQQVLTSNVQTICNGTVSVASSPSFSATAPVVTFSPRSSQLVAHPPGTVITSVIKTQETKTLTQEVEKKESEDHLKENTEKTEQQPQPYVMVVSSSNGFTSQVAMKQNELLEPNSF
sequence,measurement,setting,value
CTAGAA,binding signal,FLI1,"1.06 fold enrichment (6-mer frequency, TF over GST control)"
same,binding signal,ELK1,"1 fold enrichment (6-mer frequency, TF over GST control)"
same,binding signal,GABPA,"1.05 fold enrichment (6-mer frequency, TF over GST control)"
same,binding signal,ERG,"1.05 fold enrichment (6-mer frequency, TF over GST control)"
same,binding signal,ELF1,"1.04 fold enrichment (6-mer frequency, TF over GST control)"
same,binding signal,ELK3,"1.09 fold enrichment (6-mer frequency, TF over GST control)"
same,binding signal,SPIC,"1.03 fold enrichment (6-mer frequency, TF over GST control)"
same,binding signal,ELF4,"1.05 fold enrichment (6-mer frequency, TF over GST control)"
